Laboratory results published in PubChem BioAssay (Tox21).
Inconclusive results are not listed. The source made the active and inactive calls. Unless noted, calls come from the whole dose curve; as a rule, active = well fitted curve in the direction sought with a large enough effect in the repeat runs; inconclusive = weak or mixed curves; inactive = no such curve, though single readings can be large; an effect the other way counts as inactive or inconclusive.

Experiments:
[1] = qHTS assay to identify small molecule agonists of the vitamin D receptor (VDR) signaling pathway - cell viability counter screen (AID 743224); note: series mostly up to about 63 µM; nearly all actives have a fitted effect of over 50% in size
Summary of the method: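 VDR-bla cell line, quantitative HTS format; 16 h compound incubation (37C, 5% CO2); ATP-based CellTiter-Glo luminescence measured in the reporter assay wells.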

[2] = qHTS assay to identify small molecule agonists of the NFkB signaling pathway (AID 1159509; active = well fitted curve in the direction sought with a large enough effect in the signal ratio in the repeat runs, not every such curve was filed as active; the % refers to the signal ratio; note: series mostly up to about 61 µM)
Summary of the method: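 After overnight attachment, reporter cells received test compounds, DMSO or positive controls and were incubated 5 hr at 37 C. FRET substrate was then added for 1.5 hr at room temperature before dual-emission fluorescence reading.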

[3] = qHTS assay to identify small molecule agonists of the NFkB signaling pathway - cell viability counter screen (AID 1159515; calls by dose curve; note: series mostly up to about 61 µM; nearly all actives have a fitted effect of over 55% in size)
Summary of the method: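 Viability in NFkB-bla ME-180 cells was measured by CellTiter-Glo luminescence, 30 min room temperature, in wells already treated 5 hr with compounds and read for reporter FRET.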

[4] = qHTS assay to identify small molecule agonists of the endoplasmic reticulum stress response signaling pathway (AID 1159516; active = well fitted activation curve with a large enough effect in the signal ratio in the repeat runs, not every such curve was filed as active; the % refers to the signal ratio)
Summary of the method: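 ER stress element reporter (bla) in HeLa. 1,500 cells/well, overnight attachment; 5 hr compound; 2 hr RT substrate; dual-emission fluorescence.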

[5] = qHTS assay to identify small molecule agonists of the endoplasmic reticulum stress response signaling pathway - cell viability counter screen (AID 1159517; calls by dose curve;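 note: HeLa cells carrying an ER stress response element beta-lactamase reporter; series mostly up to about 61 µM; nearly all actives have a fitted effect of over 50% in size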)
Summary of the method: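 Luminescence readout: CellTiter-Glo, 30 min RT, same wells as the ESRE-bla reporter read. HeLa ESRE-bla, 1,500 cells/well, o/n 37 C; cpd 5 hr 37 C/5% CO2.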

[6] = qHTS assay to identify small molecule antagonists of the retinoid-related orphan receptor gamma (ROR-gamma) signaling pathway - cell viability counter screen (AID 1159520); note: nearly all actives have a fitted effect of over 50% in size; note: potency is the fitted concentration of half-maximal effect
Summary of the method: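 Tet-on ROR gamma CHO cells (1,000/well) were plated 4 hr, given compounds in DMSO for 2 hr at 37 C, then induced with 1 uM final doxycycline for 16 hr. Viability was read as ATP by CellTiter-Glo luminescence after 30 min.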

[7] = qHTS assay to identify small molecule agonists of the AP-1 signaling pathway - cell viability counter screen (AID 1159525; calls by dose curve; note: nearly all actives have a fitted effect of over 55% in size)
Summary of the method: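 ME-180 AP-1-bla, 2500 cells/well, Opti-MEM + 0.5% dialyzed FBS; overnight 37 °C; cpd 15-pt titration, 5 h 37 °C; CellTiter-Glo 30 min RT; luminescence read; normalised to TOAB and DMSO controls.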

[8] = qHTS assay to identify small molecule agonists of the AP-1 signaling pathway (AID 1159526; calls by dose curve)
[9] = qHTS assay to identify small molecule antagonists of the retinoid acid receptor (RAR) signaling pathway - cell viability counter screen (AID 1159551); note: nearly all actives have a fitted effect of over 35% in size
Summary of the method: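 Following overnight attachment, C3RL4 reporter cells received DMSO-dissolved compounds and then retinol (1 uM final). Six hours later at 37 C, ATP content was measured by CellTiter-Glo luminescence.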

[10] = qHTS assay to identify small molecule antagonists of the retinoic acid receptor (RAR) signaling pathway (AID 1159552; note: nearly all actives have a fitted effect of over 50% in size)
Summary of the method: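 Retinol at 1 uM final stimulated RARE-luciferase expression in C3RL4 cells exposed to test compounds for 6 hr at 37 C. Reduced luminescence, read 30 min after detection reagent, indicated pathway antagonism.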

[11] = qHTS assay to identify small molecule agonists of the retinoic acid receptor (RAR) signaling pathway (AID 1159553); note: potency is the fitted concentration of half-maximal effect
Summary of the method: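 Cell line C3RL4, RARE luciferase reporter. Treatment: compounds in DMSO, 6 hr, 37 C, 5% CO2, after overnight plating. Detection: luminescence, 30 min RT after reagent.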

[12] = qHTS assay to identify small molecule antagonists of the vitamin D receptor (VDR) signaling pathway - cell viability counter screen (AID 743225); note: nearly all actives have a fitted effect of over 50% in size
Summary of the method: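 HEK293T VDR-bla; cpd + 1a,25-(OH)2D3 3 nM final, 16 h 37C/5% CO2; B/G FRET substrate 2 h RT; then CellTiter-Glo 30 min RT, luminescence.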

[13] = molecular target: Nuclear receptor ROR-gamma (Homo sapiens) (UniProt P51449); test: qHTS assay to identify small molecule antagonists of the retinoid-related orphan receptor gamma (ROR-gamma) signaling pathway (AID 1159521)
Summary of the method: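 Cells were plated, rested 4 h at 37 C, exposed to compounds for 2 h, then given 1 uM final doxycycline hyclate to induce RORγ expression. After 16 h, ONE-Glo luminescence from the ROR response element reporter was measured.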

[14] = qHTS assay to identify small molecule agonists of the RXR signaling pathway - cell viability counter screen (AID 1159529)
Summary of the method: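 Steps: seed RXR-alpha-UAS-bla HEK 293T cells in assay medium containing 2% charcoal-stripped FBS; incubate 5 hr; add compounds in DMSO; incubate 16 hr at 37 C; after the bla read, add CellTiter-Glo and read luminescence at 30 min.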

[15] = molecular target: Retinoic acid receptor RXR-alpha (Homo sapiens) (UniProt P19793); test: qHTS assay to identify small molecule agonists of the RXR signaling pathway (AID 1159527; calls by dose curve; note: nearly all actives have a fitted effect of over 35% in size)
Retinoic acid receptor RXR-alpha (Homo sapiens), sequence (P19793 whole entry, looked up): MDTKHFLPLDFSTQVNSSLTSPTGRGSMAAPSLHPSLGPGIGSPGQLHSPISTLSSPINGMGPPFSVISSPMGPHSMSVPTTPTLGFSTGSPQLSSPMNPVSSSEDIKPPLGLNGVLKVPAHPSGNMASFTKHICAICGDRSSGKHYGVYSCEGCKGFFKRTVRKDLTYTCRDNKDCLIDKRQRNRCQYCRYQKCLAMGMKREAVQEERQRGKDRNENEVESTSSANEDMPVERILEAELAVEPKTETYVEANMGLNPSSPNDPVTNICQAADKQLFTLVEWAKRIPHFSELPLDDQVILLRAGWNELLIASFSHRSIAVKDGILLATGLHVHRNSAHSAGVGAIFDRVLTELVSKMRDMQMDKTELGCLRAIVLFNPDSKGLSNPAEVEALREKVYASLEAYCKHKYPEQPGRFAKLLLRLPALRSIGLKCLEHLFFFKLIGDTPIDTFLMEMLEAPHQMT
Summary of the method: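 Cells plated at 2,000/well, rested 5 hr at 37 C, pin-dosed with DMSO compound solutions, incubated 16 hr, then loaded with B/G FRET substrate for 2 hr at RT before dual-emission fluorescence reading.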

[16] = qHTS assay to identify small molecule antagonists of the estrogen related receptor (ERR) signaling pathway - cell viability counter screen (AID 1224818);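 note: series mostly up to about 46 µM; viability measured after 17.5 h of compound exposure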
Summary of the method: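 Here, ERR cells are plated at 2,000 cells per well, allowed 6 h to attach, and treated with compounds in DMSO for 17.5 h at 37 C. CellTiter-Fluor is then added and fluorescence read after 30 min.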

[17] = qHTS assay to identify small molecule antagonists of the estrogen related receptor signaling pathway with the pleiotropic PPARgamma coactivator (PGC) cell viability counter screen (AID 1224822;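 note: series mostly up to about 46 µM; viability read after 17.5 h compound exposure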)
Summary of the method: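 qHTS format, DMSO compound stocks pin-transferred onto PGC/ERR cells 6 h after plating; 17.5 h exposure at 37 C, then CellTiter-Fluor fluorescence.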

Measured: Potency

CCn1nc(Cc2ccccc2)cc1C1CCN(C[C@H]2C[C@H](N(C)[C@@H](C(=O)O)C(C)C)C[C@@H]2c2cccc(F)c2)CC1
not listed: [12] | [13] | [14] | [15] | [16] | [17]
inactive: all other assays above

CCCCOC(=O)CC#N
not listed: [6] | [9] | [11] | [15] | [16] | [17]
inactive: all other assays above

O=C1c2ccccc2C(=O)c2c1ccc(O)c2O
not listed: [6] | [13] | [15] | [16] | [17]
inactive: all other assays above

O=C(O)c1ccccc1[N+](=O)[O-]
not listed: [6] | [12] | [15] | [16] | [17]
inactive: all other assays above

CCc1c(C)[nH]c2c1C(=O)C(CN1CCOCC1)CC2 (configuration not stated)
not listed: [8] | [11] | [13]
inactive: all other assays above

CC(=O)c1cccnc1
inactive: [12] | [2] | [3] | [4] | [5] | [7] | [8] | [14] | [9]

CC(C)(C(=O)O)c1ccc(C(O)CCCN2CCC(C(O)(c3ccccc3)c3ccccc3)CC2)cc1 (configuration not stated)
not listed: [10] | [11] | [13] | [15]
inactive: all other assays above

OCC(O)c1ccccc1 (configuration not stated)
not listed: [6] | [9] | [12] | [15] | [16] | [17]
inactive: all other assays above

CCCCCCCCCC(C)C=O (configuration not stated)
not listed: [6] | [11] | [12] | [15] | [16] | [17]
inactive: all other assays above

O=Cc1ccc(Cl)c([N+](=O)[O-])c1
not listed: [9] | [10] | [11] | [13] | [15] | [16] | [17]
inactive: all other assays above

Cc1ccc2c(Cl)cc(Cl)c(O)c2n1
not listed: [6] | [13] | [15] | [16] | [17]
inactive: all other assays above

CC(=O)S[C@H](C(=O)N[C@H]1Cc2ccccc2[C@H]2CCC[C@@H](C(=O)O)N2C1=O)C(C)C
not listed: [6] | [10] | [11] | [15] | [16] | [17]
inactive: all other assays above

O=[N+]([O-])c1ccc(Cl)cc1Cl
not listed: [3] | [15] | [16] | [17]
inactive: all other assays above

CC(=O)Nc1cccc(N)c1
not listed: [1] | [2] | [11] | [12] | [15] | [16] | [17]
inactive: all other assays above

COc1ccnc2c1CCCCC2S(=O)c1nc2ccccc2[nH]1 (configuration not stated)
not listed: [3] | [11] | [14] | [15] | [16] | [17]
inactive: all other assays above

O=[N+]([O-])c1cccc(I)c1
not listed: [1] | [3] | [6] | [11] | [15] | [16] | [17]
inactive: all other assays above

Oc1ccc(Oc2ccccc2)cc1
not listed: [3] | [11] | [15] | [16] | [17]
inactive: all other assays above

CCOc1ccc(NC(C)=O)cc1N
not listed: [1] | [3] | [9] | [11] | [15] | [16] | [17]
inactive: all other assays above

C=CC(O)CCCCC (configuration not stated)
not listed: [3] | [10] | [11] | [15] | [16] | [17]
inactive: all other assays above

Cc1c(N=C=O)cccc1N=C=O
not listed: [3] | [11] | [15] | [16] | [17]
inactive: all other assays above

COc1ccc(/C(C)=C/C(=O)O)c(OC)c1
not listed: [3] | [10] | [11] | [12] | [15] | [16] | [17]
inactive: all other assays above

CC(C)C[C@H](NC(=O)[C@H](Cc1ccccc1)NC(=O)c1cnccn1)B(O)O
active: [6] 66.8 nM | [11] 9.4 nM
not listed: [1] | [3] | [13] | [15] | [16] | [17]
inactive: all other assays above
